The source made the active and inactive calls. Rule for the calls: active = hit-call score of the fitted dose curve at least 0.9, where 1 is the maximum; inactive = score below 0.9.
Each molecule was assayed against Nuclear respiratory factor 1 (Homo sapiens) (UniProt Q16656) (assay: ATG_NRF1_CIS: Attagene CIS-FACTORIAL HepG2 Assay for human Nuclear Respiratory Factor 1 (NRF1) Orphan Gene (AID 2282987)). Conditions: HepG2 NRF1 cis-element reporter, Attagene multiplex; actives raise or lower the signal.
Nuclear respiratory factor 1 (Homo sapiens), sequence (Q16656 whole entry, looked up): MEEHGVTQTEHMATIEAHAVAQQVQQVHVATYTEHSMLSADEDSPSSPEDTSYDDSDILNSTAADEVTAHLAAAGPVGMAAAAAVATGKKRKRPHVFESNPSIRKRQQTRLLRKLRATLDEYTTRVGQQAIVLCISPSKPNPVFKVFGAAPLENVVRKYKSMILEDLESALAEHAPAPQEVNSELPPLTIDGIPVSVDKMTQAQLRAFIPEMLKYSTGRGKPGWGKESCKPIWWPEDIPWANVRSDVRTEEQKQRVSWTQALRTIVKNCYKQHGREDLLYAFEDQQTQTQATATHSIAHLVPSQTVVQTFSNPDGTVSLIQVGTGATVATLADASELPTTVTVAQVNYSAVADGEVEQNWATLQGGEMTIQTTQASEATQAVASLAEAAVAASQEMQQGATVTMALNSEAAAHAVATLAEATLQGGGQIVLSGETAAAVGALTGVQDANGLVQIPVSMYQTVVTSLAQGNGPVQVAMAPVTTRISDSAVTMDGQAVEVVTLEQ
Experimental: ATG_CIS is a cell-based, multiplexed-readout assay that uses HepG2, a human liver cell line, with measurements taken at 24 hours after chemical dosing in a 24-well plate.ATG_NRF1_CIS is one of 52 assay component(s) measured or calculated from the ATG_CIS assay. It is designed to make measurements of mRNA induction, a form of inducible reporter, as detected with fluorescence intensity signals by Reverse transcription polymerase chain reaction (RT-PCR) and Capillary electrophoresis technology.Data from the assay component ATG_NRF1_CIS was analyzed into 1 assay endpoint. This assay endpoint, ATG_NRF1_CIS, was analyzed with bidirectional fitting relative to DMSO as the negative control and baseline of activity. Using a type of inducible reporter, measures of mRNA for gain or loss-of-signal activity can be used to understand the reporter gene at the transcription factor-level as they relate to the gene NRF1. Furthermore, this assay endpoint can be referred to as a primary readout, because this assay has produced multiple assay endpoints where this one serves a reporter gene function. To generalize the intended target to other relatable targets, this assay endpoint is annotated to the dna binding intended target family, where the subfamily is nuclear respiratory factors.
Human liver HepG2 cells are transiently transfected with multiple reporter transcription units (MRTUs) in 6-well plates using FuGene 6 reagent (Roche; 3 ml FuGene/1 mg DNA). The MRTU constructs are regulated by a cis-regulating element (promoter). […] A major difference between the CIS and TRANS system is that in CIS activities of endogenous TFs are measured, whereas the TRANS assay evaluates changes in activities of exogenous, chimeric NR-Gal4 proteins. […] At the end of 24 hour incubation, total RNA was isolated using TriZol reagent (Invitrogen). The isolated RNA is then reverse-transcribed using oligo(dT) primer and Mo-MLV reverse transcriptase (Invitrogen) with DNAse I (Ambion) treatment for 30 min. The one-tenth of the produced cDNA was amplified by PCR using Taq DNA polymerase (Invitrogen) and two reporter sequence-specific primers. The PCR products were fluorescently labeled by primer extension with 6-arboxyfluorescein (6-FAM) 5'-labeled reporter sequence-specific primer (2 min at 95 C, 20 s at 68 C and 10 min at 72 C) and these products were digested with 5U of HpaI (New England Biolabs) for 2h at 37 C. The fragments were purified using Qiaquick PCR columns (Qiagen), analyzed on an ABI 3130xL genetic analyzer (Applied Biosystems) with peak positions identified by using a set of X-rhodamine (ROX)-labeled MapMarker1000 molecular weight standards (BioVentures). The raw capillary electrophoresis data was processed using Attagraph software (Attagene).

outcome, inactive:
O=C(OCC1CCC2OC2C1)C1CCC2OC2C1 (stereo not given)
CC(C)c1ccc(C#N)cc1
C=C(C)C(=O)OCC(C)C
Cc1ccc(OC(=O)CC(C)C)cc1
O=C1C=CC(=O)O1
CC(C)c1ccc2c(c1)CC[C@H]1[C@](C)(CN)CCC[C@]21C
Oc1ccc(Cl)cc1Cc1cc(Cl)ccc1O
C1=Cc2ccccc2C1
O=C1CCC(=O)N1Cl
CCCCCCCCCCC=CC#N
O=C1CCCC(=O)O1
CC(C)(C)c1n[nH]c(=O)n(N)c1=O
NC(=O)OCC(COC(N)=O)c1ccccc1
CCCCCC(C)O (stereo not given)
CCCC(=O)OCc1ccccc1
O=S(=O)(O)c1ccc2cc(O)c(S(=O)(=O)O)cc2c1
CCCCCCCC/C=C\CCCCCCCC(=O)O
Cc1cc(C)c(C)cc1C
Cc1ccc2oc(=O)ccc2c1
c1ccc2c(c1)ccc1ncccc12
O=C1CCCC1
COC(=O)/C=C/C(C)=C\C=C\C(C)=C\C=C\C=C(C)\C=C\C=C(C)\C=C\C(=O)O
COc1ccc(NC(C)=O)cc1N
O=C1OC(=O)c2cc(Oc3ccc4c(c3)C(=O)OC4=O)ccc21
COCC(C)N (stereo not given)
O=c1n(CCO)c(=O)n(CCO)c(=O)n1CCO
Cc1ccc(C(C)(C)C)cc1
CCCNC(=O)NS(=O)(=O)c1ccc(Cl)cc1
Cc1cccc(N)n1
CCOC(=O)c1ccc(N(C)C)cc1
C=C(C)C(=O)OCCOc1ccccc1
CC(C)c1ccc2cc(C(C)C)ccc2c1
O=C(O)CCCCCCCCCC(=O)O
CC(=O)C=CC1C(C)=CCC(C)C1(C)C (stereo not given)
COc1cc(NC(=O)CC(C)=O)c(OC)cc1Cl
CCCCC(CC)COC(=O)c1ccccc1 (stereo not given)
CC(=O)OC1C2(C)CCC(C2)C1(C)C (stereo not given)
CCCCCCCC/C=C\CCCCCCCC(=O)OCCO
CC1=CC[C@H]2C[C@@H]1C2(C)C
CCOC(=O)Cc1cccc2ccccc12

Reference: PubChem BioAssay (EPA / NIEHS)
